# Source: PubChem BioAssay (Sanford-Burnham Center for Chemical Genomics)
# CYP2C19 act: activators of human cytochrome P450 2C19; P33261; recombinant CYP2C19, luciferin-H EGE luminescence; stronger effect = higher value; 0 = fully inhibited enzyme, 1 = untreated enzyme; activation factor at 5 µM; 96,000 tested, under 10 active;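 active = activation factor of at least 2 at 5 µM in the primary screen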;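 also: 0 = wells with 2.5 mM tranylcypromine and 1 = vehicle-only wells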
# CYP2C9 activ: CYP2C9 (human) activation. P11712. recombinant CYP2C9, luciferin-H conversion, luminescence; stronger effect = higher value; factor 1 = untreated enzyme, 0 = blocked. activation factor at 5 µM. hit rate 1.4% among 96,000;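 active = activation factor of 2 or more for CYP2C9 at a 5 µM dose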;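 also: 0 = sulfaphenazole-blocked wells and 1 = vehicle-only wells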
# CYP2C19 inhib: blocks human cytochrome P450 2C19. P33261. CYP2C19 Supersomes, luciferin-H EGE luminescence, 30 min. inhibition, % at 5 µM. hit rate 21% among 96,000;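 active = CYP2C19 inhibition above a set limit at 5 µM in the primary screen, cut at about 50% in these data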;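 also: plate controls were negative control wells for no effect and 2.5 mM tranylcypromine positive control for full effect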
# PLAP act: activates human placental alkaline phosphatase | hit rate 1.2% among 96,000 | purified PLAP enzyme, luminescent substrate read-out; stronger effect = higher value | AID 696 | P05187 | activation fold at 20 µM; in the data active = activation fold above about 2
# Target sequence (P05187 whole entry, looked up): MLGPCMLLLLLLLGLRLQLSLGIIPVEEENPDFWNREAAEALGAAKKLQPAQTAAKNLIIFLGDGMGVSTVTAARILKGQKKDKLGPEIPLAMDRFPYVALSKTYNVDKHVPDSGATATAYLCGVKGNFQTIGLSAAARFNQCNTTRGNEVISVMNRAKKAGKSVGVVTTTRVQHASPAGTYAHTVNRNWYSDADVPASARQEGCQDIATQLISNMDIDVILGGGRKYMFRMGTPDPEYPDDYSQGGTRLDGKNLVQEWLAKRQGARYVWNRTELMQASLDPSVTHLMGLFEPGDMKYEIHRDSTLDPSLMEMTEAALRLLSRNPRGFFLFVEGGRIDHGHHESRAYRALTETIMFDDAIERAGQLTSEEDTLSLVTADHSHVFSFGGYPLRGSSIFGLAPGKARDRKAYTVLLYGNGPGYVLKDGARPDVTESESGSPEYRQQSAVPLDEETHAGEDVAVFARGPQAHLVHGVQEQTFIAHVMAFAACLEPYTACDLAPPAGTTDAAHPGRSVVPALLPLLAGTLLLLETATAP
# CYP2C9 inhib: human CYP2C9 inhibition. CYP2C9 Supersomes, luciferin-H conversion, luminescence. inhibition, % at 5 µM. hit rate 20% among 96,000;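 active = blocking of liver enzyme CYP2C9 beyond about 50% at 5 µM, limit read from the data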
# * hit, by the source's call. Only some compounds are listed: those with a hit (about 31% of all), similar ones and a draw of the others.
SMILES,CYP2C19 act,CYP2C9 activ,CYP2C19 inhib,PLAP act,CYP2C9 inhib
O=c1cnnc(SCCc2ccccc2)[nH]1,0.8,0.7,15,1.1,30
CCC(C)NC(=O)Nc1ccc2c(c1)N(C)C(=O)c1ccccc1S2 (centres undefined),0.3,0,70*,4.4,97*
CCOC(=O)c1cc(C)n(-c2ccc(OC)c(OC)c2)c1C,0.1,0.4,88*,1.7,63*
COC(=O)COc1ccc(S(=O)(=O)NCc2cccnc2)cc1,0.6,0.9,35,0.8,15
COC(=O)c1sc(N2C(=O)C(O)=C(C(=O)c3ccc(C)o3)C2c2ccc(F)cc2)nc1C (centres undefined),0.7,0.2,25,1.1,80*
COc1ccccc1CNc1nc2nc3c(c(=O)n2[nH]1)CCC3,0.7,0.2,28,0.9,76*
CCN(CC)CCNC(=O)C1c2cc(OC)c(OC)cc2C(=O)N2CCc3ccccc3C12 (centres undefined),1,0.2,2,1.5,76*
COc1ccccc1OCC(=O)Nc1ccc(S(=O)(=O)NC(C)=O)cc1,1.1,0.8,-11,1.7,22
O=C(O)c1ccccc1S(=O)(=O)c1ccccc1CO,1,0.9,2,1.1,12
N#CC1(c2ccccc2)CCCN1C(=O)c1ccccc1Br (centres undefined),0.9,1,11,0.9,0
c1ccc(Oc2cccc(CN3CCOCC3)c2)cc1,0.2,0.8,77*,1.2,16
O=C(O)c1ccc2c(c1)N(Cc1cccc(F)c1)C(=O)CS2,1.2,1,-17,1.1,4
Cc1ccc(-c2noc(C3CCN(C(=O)Nc4ccc(C#N)cc4)CC3)n2)o1,0.2,0.4,83*,1.7,61*
COc1ccc(-n2c(=O)c3ccccc3n(CC(=O)NC3CCCC3)c2=O)cc1,0.9,0.8,8,1,16
CCN(CC)CCNC(=O)CCCNC(=O)Cn1cnc2sc(C)c(C)c2c1=O,1.2,1.1,-18,1,-5
O=C(O)CSc1nnc(CNc2ccccc2Cl)n1-c1ccccc1,1.1,1.2,-8,1.4,-16
Oc1ccc(-c2nccc(-c3cccs3)n2)cc1,0.8,0.3,18,0.9,68*
COC(=O)C1CN(S(=O)(=O)c2ccc(C)cc2)CCN1S(=O)(=O)c1ccc(C)cc1 (centres undefined),0.9,1.1,9,1.2,-13
Cc1cc(C)c(NC(=O)CN2C(=O)NC3(CCOc4ccccc43)C2=O)c(C)c1 (centres undefined),1,1,-2,1.1,0
N#C/C(=C\c1ccc(Sc2nc3ccccc3[nH]2)o1)c1ccccc1,0.1,0,86*,1.5,95*
CN(C)c1nc(OCCOC(=O)c2ccccc2)nc(N(C)C)n1,0,0.3,99*,1.5,70*
O=P(O)(O)COc1ccccc1P(=O)(c1ccccc1)c1ccccc1,1,1.1,2,1.1,-8
O=C(COc1ccccc1Br)NCc1ccccn1,0.3,0.6,65*,0.8,37
O=C(CSc1cccc[n+]1[O-])c1cc2ccccc2o1,0.9,1.1,7,1.4,-5
Cc1cc(C(=O)N2CCN(c3ncccn3)CC2)cs1,0.2,0.6,78*,1.1,40
SMILES,CYP2C19 act,CYP2C9 activ,CYP2C19 inhib,PLAP act,CYP2C9 inhib
Cc1ccc2cc(CN(Cc3ccco3)S(=O)(=O)c3c(C)ccc4nsnc34)c(=O)[nH]c2c1,0.5,0.1,54*,1.6,89*
Cc1cc2n(n1)C(c1sccc1C)Nc1ccccc1-2 (centres undefined),0.3,0.4,66*,1.3,56*
Cc1ccc(Oc2ccc(-c3nc(N)nc(N)n3)cc2)cc1,0.9,0.9,6,0.9,7
CCC1CCCCN1C(=O)Cn1c(C(=O)OC)cc2ccsc21 (centres undefined),0.5,0.6,53*,1.1,38
COc1cccc(-c2cn3nc(C)c(C)nc3n2)c1,0.2,0.5,83*,1.5,50
COCCN(CC(=O)Nc1cccc(C)c1)S(=O)(=O)c1ccc(S(=O)(=O)N2CCCC2)cc1,1,0.4,-2,1.1,61*
CN(c1cccc(NC(=O)c2ccc(Cl)c(S(=O)(=O)Nc3ccccc3)c2)c1)S(C)(=O)=O,0.2,0,85*,1.6,97*
